Assay [1] deals with POU1 (OCT1 POU domain) (human, UniProt P14859 260-458). Description: EMSA-SELEX-seq; no BOB1; 20 mM Tris-HCl pH 7.6, 140 mM NaCl, 10% glycerol, 0.5 mM EDTA, 0.05% Triton X-100, 0.1 mg/mL BSA, 0.1 mg/mL poly(dI-dC), 5 mM DTT, room temperature, 20 min; high values mean tight binding. The following applies: protein: recombinant; dsDNA, one strand shown. In outline:
(§1)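 Tagged POU-domain proteins were produced in E. coli BL21, purified under denaturing conditions and renatured before use. They were mixed at 30 ng with 300 ng of a PCR-amplified double-stranded random 35-nt library, with or without 28 ng coactivator protein, in 20 μL Tris–HCl pH 7.6 binding buffer, incubating 20 min at RT. Complexes cut from native 6% PAGE were eluted and PCR-amplified over four rounds, then sequenced by Illumina, with binding preference taken as the percentage of sequenced 8-mers matching a motif pattern.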
Background: A gel shift assay detects complexes by their altered migration in electrophoresis.

Assay [2] has as its target T1, POU2 (OCT2 POU domain) (human, UniProt P09086 175-386).
T1 sequence: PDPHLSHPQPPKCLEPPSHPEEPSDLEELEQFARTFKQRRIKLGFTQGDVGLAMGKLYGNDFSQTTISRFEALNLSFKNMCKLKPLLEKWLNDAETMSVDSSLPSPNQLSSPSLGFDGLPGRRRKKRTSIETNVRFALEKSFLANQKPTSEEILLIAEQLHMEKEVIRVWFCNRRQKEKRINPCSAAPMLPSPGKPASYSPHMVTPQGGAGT
The assay is described as above. Particulars: protein: recombinant; dsDNA, one strand shown. In outline:
as §1

Assay [3] addresses POU1 (OCT1 POU domain);BOB1 (OBF1, OCA-B) (human;human, UniProt P14859;Q16633 260-458;1-256, |). As to the kind of experiment: EMSA-SELEX-seq; with BOB1 (ternary complex band); 20 mM Tris-HCl pH 7.6, 140 mM NaCl, 10% glycerol, 0.5 mM EDTA, 0.05% Triton X-100, 0.1 mg/mL BSA, 0.1 mg/mL poly(dI-dC), 5 mM DTT, room temperature, 20 min; high values mean tight binding. Particulars: protein: recombinant;recombinant; copies: 1;1; dsDNA, one strand shown. In short, it runs like this:
as §1

In assay [4] the target is T2, POU2 (OCT2 POU domain);BOB1 (OBF1, OCA-B) (human;human, UniProt P09086;Q16633 175-386;1-256, |).
T2 sequence 1: T1 sequence
T2 sequence 2: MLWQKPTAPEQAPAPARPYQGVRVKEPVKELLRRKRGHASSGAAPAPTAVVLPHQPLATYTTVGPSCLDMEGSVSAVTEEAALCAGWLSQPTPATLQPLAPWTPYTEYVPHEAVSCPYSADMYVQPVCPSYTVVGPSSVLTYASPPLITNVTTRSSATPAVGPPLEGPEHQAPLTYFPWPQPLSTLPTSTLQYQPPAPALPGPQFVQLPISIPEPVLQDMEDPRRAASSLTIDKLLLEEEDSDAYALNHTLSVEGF
The description is as above. The following applies: protein: recombinant;recombinant; copies: 1;1; dsDNA, one strand shown. In short, it runs like this: as §1

Chain of POU1 (OCT1 POU domain) (P14859 260-458): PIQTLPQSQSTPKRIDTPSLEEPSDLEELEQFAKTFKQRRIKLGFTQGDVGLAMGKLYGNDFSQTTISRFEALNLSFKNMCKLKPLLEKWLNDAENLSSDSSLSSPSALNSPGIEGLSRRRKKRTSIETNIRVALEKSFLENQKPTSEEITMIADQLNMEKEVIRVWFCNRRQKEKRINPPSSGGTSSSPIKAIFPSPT

Take AATTTAAA: the binding signal in assay [1] is 0.913 % of ANNNNAAN 8-mers; in assay [2], 0.793 % of ANNNNAAN 8-mers; in assay [3] it was 0.303 % of ANNNNAAN 8-mers; in assay [4], 0.312 % of ANNNNAAN 8-mers.
For ATGCAAAG the same measures were 1.06 % of ANNNNAAN 8-mers, 0.831 % of ANNNNAAN 8-mers, 2.22 % of ANNNNAAN 8-mers and 2.27 % of ANNNNAAN 8-mers.
In the case of AGTCTAAC, the binding signal in assay [1] is 0.021 % of ANNNNAAN 8-mers; in assay [2] it was 0.0207 % of ANNNNAAN 8-mers; in assay [3] it was 0.0199 % of ANNNNAAN 8-mers; in assay [4], 0.0231 % of ANNNNAAN 8-mers.
With ATATGAAG, the binding signal in assay [1] was 0.0545 % of ANNNNAAN 8-mers; in assay [2], 0.0823 % of ANNNNAAN 8-mers; in assay [3], 0.0691 % of ANNNNAAN 8-mers; in assay [4], 0.0735 % of ANNNNAAN 8-mers.
In the same order, the values of AGTACAAT are 0.0416 % of ANNNNAAN 8-mers, 0.0426 % of ANNNNAAN 8-mers, 0.0386 % of ANNNNAAN 8-mers and 0.0462 % of ANNNNAAN 8-mers.
For the sequence AATTTAAG, the binding signal in assay [1] was 0.15 % of ANNNNAAN 8-mers; in assay [2], 0.142 % of ANNNNAAN 8-mers; in assay [3], 0.144 % of ANNNNAAN 8-mers; in assay [4], 0.12 % of ANNNNAAN 8-mers.
In the same order, the values of AAGATAAC are 0.0248 % of ANNNNAAN 8-mers, 0.0334 % of ANNNNAAN 8-mers, 0.0285 % of ANNNNAAN 8-mers and 0.0388 % of ANNNNAAN 8-mers.
As for ATGACAAG, the binding signal is 0.0404 % of ANNNNAAN 8-mers in assay [1], 0.0351 % of ANNNNAAN 8-mers in assay [2], 0.0336 % of ANNNNAAN 8-mers in assay [3] and 0.0289 % of ANNNNAAN 8-mers in assay [4].
In the same order, the values of ATTGCAAT are 0.0561 % of ANNNNAAN 8-mers, 0.061 % of ANNNNAAN 8-mers, 0.0523 % of ANNNNAAN 8-mers and 0.0479 % of ANNNNAAN 8-mers.
For ACGCAAAA the same measures were 0.151 % of ANNNNAAN 8-mers, 0.0944 % of ANNNNAAN 8-mers, 0.277 % of ANNNNAAN 8-mers and 0.157 % of ANNNNAAN 8-mers.
For ATTCGAAA the same measures were 0.0725 % of ANNNNAAN 8-mers, 0.0783 % of ANNNNAAN 8-mers, 0.0605 % of ANNNNAAN 8-mers and 0.0578 % of ANNNNAAN 8-mers.
Consider ACGGGAAT, for which the binding signal in assay [1] was 0.0641 % of ANNNNAAN 8-mers; in assay [2], 0.0725 % of ANNNNAAN 8-mers; in assay [3], 0.0574 % of ANNNNAAN 8-mers; in assay [4], 0.0759 % of ANNNNAAN 8-mers.
On to ATCCCAAG, for which the binding signal in assay [1] was 0.0172 % of ANNNNAAN 8-mers; in assay [2], 0.0167 % of ANNNNAAN 8-mers; in assay [3] it was 0.0246 % of ANNNNAAN 8-mers; in assay [4], 0.0198 % of ANNNNAAN 8-mers.
In the same order, the values of ATCGTAAG are 0.0343 % of ANNNNAAN 8-mers, 0.0449 % of ANNNNAAN 8-mers, 0.0379 % of ANNNNAAN 8-mers and 0.0388 % of ANNNNAAN 8-mers.
As for ATCTCAAT, the binding signal is 0.0561 % of ANNNNAAN 8-mers in assay [1], 0.0846 % of ANNNNAAN 8-mers in assay [2], 0.0558 % of ANNNNAAN 8-mers in assay [3] and 0.0768 % of ANNNNAAN 8-mers in assay [4].
For ACGTTAAG the same measures were 0.037 % of ANNNNAAN 8-mers, 0.0414 % of ANNNNAAN 8-mers, 0.039 % of ANNNNAAN 8-mers and 0.0405 % of ANNNNAAN 8-mers.
In the same order, the values of ATACTAAT are 0.17 % of ANNNNAAN 8-mers, 0.182 % of ANNNNAAN 8-mers, 0.0745 % of ANNNNAAN 8-mers and 0.11 % of ANNNNAAN 8-mers.
For ACAAAAAC the same measures were 0.0488 % of ANNNNAAN 8-mers, 0.0397 % of ANNNNAAN 8-mers, 0.0706 % of ANNNNAAN 8-mers and 0.0405 % of ANNNNAAN 8-mers.
In the case of ACTTCAAC, the binding signal is 0.0145 % of ANNNNAAN 8-mers in assay [1], 0.015 % of ANNNNAAN 8-mers in assay [2], 0.0121 % of ANNNNAAN 8-mers in assay [3] and 0.0231 % of ANNNNAAN 8-mers in assay [4].
As to AATGTAAG, the binding signal in assay [1] was 0.104 % of ANNNNAAN 8-mers; in assay [2], 0.106 % of ANNNNAAN 8-mers; in assay [3], 0.089 % of ANNNNAAN 8-mers; in assay [4] it was 0.0958 % of ANNNNAAN 8-mers.
In the same order, the values of ATGGCAAG are 0.0355 % of ANNNNAAN 8-mers, 0.0414 % of ANNNNAAN 8-mers, 0.0351 % of ANNNNAAN 8-mers and 0.0371 % of ANNNNAAN 8-mers.
For ATGCTAAC the same measures were 0.0671 % of ANNNNAAN 8-mers, 0.0949 % of ANNNNAAN 8-mers, 0.0347 % of ANNNNAAN 8-mers and 0.0495 % of ANNNNAAN 8-mers.
In the case of AAATCAAA, the binding signal is 0.133 % of ANNNNAAN 8-mers in assay [1], 0.117 % of ANNNNAAN 8-mers in assay [2], 0.194 % of ANNNNAAN 8-mers in assay [3] and 0.136 % of ANNNNAAN 8-mers in assay [4].
In the same order, the values of AGAGTAAC are 0.0206 % of ANNNNAAN 8-mers, 0.0322 % of ANNNNAAN 8-mers, 0.0234 % of ANNNNAAN 8-mers and 0.0264 % of ANNNNAAN 8-mers.
Take ACATCAAT: the binding signal in assay [1] is 0.0435 % of ANNNNAAN 8-mers; in assay [2] it was 0.057 % of ANNNNAAN 8-mers; in assay [3], 0.0367 % of ANNNNAAN 8-mers; in assay [4], 0.0338 % of ANNNNAAN 8-mers.
Take ATGTAAAC: the binding signal in assay [1] was 0.249 % of ANNNNAAN 8-mers; in assay [2], 0.196 % of ANNNNAAN 8-mers; in assay [3], 0.293 % of ANNNNAAN 8-mers; in assay [4] it was 0.227 % of ANNNNAAN 8-mers.
In the same order, the values of ACCGAAAG are 0.0137 % of ANNNNAAN 8-mers, 0.0144 % of ANNNNAAN 8-mers, 0.0164 % of ANNNNAAN 8-mers and 0.0149 % of ANNNNAAN 8-mers.
In the same order, the values of AAAGAAAC are 0.0355 % of ANNNNAAN 8-mers, 0.0339 % of ANNNNAAN 8-mers, 0.0433 % of ANNNNAAN 8-mers and 0.0371 % of ANNNNAAN 8-mers.
In the same order, the values of AGAGTAAT are 0.0648 % of ANNNNAAN 8-mers, 0.0777 % of ANNNNAAN 8-mers, 0.0499 % of ANNNNAAN 8-mers and 0.0537 % of ANNNNAAN 8-mers.

The values above are taken from paper PMC10812921, “Transcriptional Coactivator BOB1 (OBF1, OCA-B) Modulates the Specificity of DNA Recognition by the POU-Domain Factors OCT1 and OCT2 in a Monomeric Configuration”.
